From PubChem BioAssay (NCI) come the findings set out here.

The panel holds about 83,000 compounds, 20% with a hit somewhere; the sample as a whole holds those more often.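 Method: cells in 96-well plates; compound added at one concentration; 48 h incubation; percent growth measured; values under 10 scored active.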 Unmarked numbers belong to inactive results. Activity calls are given as the source filed them.

Test systems include NCI-H23 lung; NCI-H226 lung; NCI-H322M lung; HOP-62 NSCLC; NCI-H460 lung; HOP-92 NSCLC; NCI-H522 lung; A549/ATCC NSCLC; 786-0 renal; COLO 205 colon; DU-145 prostate; K-562 leukemia; MALME-3M melanoma; MDA-MB-231 breast; RXF 393 renal; SF-268 CNS; SF-295 CNS; SF-539 CNS; UACC-257 melanoma; M14 melanoma.
Holding throughout (assay): NCI-60 one-dose screen, 48 h (100 = growth as untreated, 0 = no growth, -100 = all killed)
Common to all, as to conditions: 10 µM unless noted

In the case of `NC(=O)c1ccc(-c2ccc3ncnc(N4CCc5cc(F)c(Cl)cc54)c3c2)cn1`, the growth in the assay on NCI-H23 lung is 70.9%; with NCI-H226 lung, 83.3%; in the assay on NCI-H322M lung, 24.1%; in the assay on HOP-62 NSCLC, 99.9%; in the assay with NCI-H460 lung, 79.6%; with HOP-92 NSCLC it was 15.4%. Besides, the growth with NCI-H522 lung is 94.1%; with A549/ATCC NSCLC, 63%; in the assay on 786-0 renal it was 66.5%; in the assay on COLO 205 colon, 47.9%; with DU-145 prostate, 49.5%; in the assay with K-562 leukemia, 34.7%. Moreover, the growth in the assay on MALME-3M melanoma is 78.9%; in the assay with MDA-MB-231 breast, 49.3%; in the assay with RXF 393 renal it was 40.9%; with SF-268 CNS, 95.6%; with SF-295 CNS, 79.4%; in the assay with SF-539 CNS it was 63%. Moreover, the growth is 110% in the assay with UACC-257 melanoma and 70.2% with M14 melanoma.
Consider `Cn1cc(-c2cc(N)n3nc(-c4c[nH]c5ccc(Cl)cc45)cc3n2)c2cc(Br)cnc21`, for which the growth with NCI-H23 lung is -58.6% (active); in the assay on NCI-H226 lung, -12.5% (active); in the assay on NCI-H322M lung, 32.3%; in the assay on HOP-62 NSCLC, -22.4% (active); in the assay on NCI-H460 lung it was -58% (active); in the assay on HOP-92 NSCLC, -76.8% (active). Also, the growth is -71% (active) in the assay on NCI-H522 lung; -64.9% (active) with A549/ATCC NSCLC; -93.7% (active) in the assay with 786-0 renal; -91.6% (active) with COLO 205 colon; -71.6% (active) in the assay on DU-145 prostate; -63.7% (active) with K-562 leukemia. Moreover, the growth in the assay on MALME-3M melanoma was -79.1% (active); with MDA-MB-231 breast, -73.4% (active); in the assay with RXF 393 renal it was -70.4% (active); in the assay with SF-268 CNS, 9.71% (active); in the assay with SF-295 CNS, -50.9% (active); with SF-539 CNS, -91.1% (active). In addition, the growth with UACC-257 melanoma was -55% (active); in the assay on M14 melanoma it was -92.4% (active).
In the case of `CC(C)C[C@H](NC(=O)CNC(=O)C[C@H]1O[C@@H]2OC3(C)CC[C@H]4[C@H](C)CC[C@@H]([C@H]1C)[C@@]24O3)B(O)O`, the growth in the assay with NCI-H23 lung is -37.1% (active); in the assay with NCI-H226 lung, -36.2% (active); in the assay on NCI-H322M lung, 54.4%; in the assay with HOP-62 NSCLC, -3.39% (active); with NCI-H460 lung, 9.47% (active); with HOP-92 NSCLC, -18.8% (active). Moreover, the growth in the assay with NCI-H522 lung was -74.3% (active); in the assay on 786-0 renal, 16%; in the assay on COLO 205 colon, 29.5%; with DU-145 prostate, 42%; in the assay with K-562 leukemia, 8% (active); with MALME-3M melanoma, -71.9% (active). For the same molecule, the growth in the assay on MDA-MB-231 breast was -80.9% (active); with RXF 393 renal, -78.5% (active); with SF-268 CNS, -22.4% (active); in the assay with SF-295 CNS it was -61.3% (active); in the assay with SF-539 CNS, -93.6% (active); in the assay on UACC-257 melanoma, -52.1% (active). For the same molecule, in the assay with M14 melanoma, the growth is -45.8% (active).
In the case of `COc1ccc(C(=O)/C=C/c2ccc3c(c2)OCCO3)cc1S(N)(=O)=O`, the growth in the assay on NCI-H23 lung was 73%; in the assay with NCI-H226 lung, 116%; in the assay with NCI-H322M lung it was 84.6%; with HOP-62 NSCLC, 29.7%; with NCI-H460 lung it was 68.3%; with HOP-92 NSCLC, 94.5%. Besides, the growth in the assay with NCI-H522 lung was 43.8%; in the assay on 786-0 renal, 76.5%; in the assay with COLO 205 colon, 91.9%; in the assay with DU-145 prostate, 44.7%; with K-562 leukemia it was 16.7%; with MALME-3M melanoma, 88.3%. The growth with MDA-MB-231 breast is 86.5%; in the assay with RXF 393 renal it was 88.5%; with SF-268 CNS, 111%; in the assay with SF-295 CNS it was 79.5%; in the assay on SF-539 CNS it was 44.9%; with UACC-257 melanoma it was 77.9%.
For `Cc1ccc(Nc2nnc(-c3c[nH]c4ccccc34)o2)c(C)c1`, the growth was 16.2% in the assay on NCI-H23 lung; 43.9% with NCI-H226 lung; 40.2% in the assay on NCI-H322M lung; 23.2% with HOP-62 NSCLC; 8.57% (active) with NCI-H460 lung; 21.8% with HOP-92 NSCLC. In addition, the growth in the assay with NCI-H522 lung is -30.4% (active); in the assay on 786-0 renal, 1.66% (active); with COLO 205 colon, -55.5% (active); in the assay on DU-145 prostate, 16.5%; in the assay with K-562 leukemia, 6.22% (active); in the assay on MALME-3M melanoma, 39.1%. Moreover, the growth with MDA-MB-231 breast is -1.28% (active); in the assay on RXF 393 renal, -11.9% (active); in the assay with SF-268 CNS, 32.5%; in the assay on SF-295 CNS, 9.91% (active); with SF-539 CNS it was -32.4% (active); in the assay on UACC-257 melanoma it was 60.9%. Besides, the growth in the assay on M14 melanoma was 15.6%.
Take `C[C@H](NC(=O)c1ccc2c(-c3ccc(C(F)(F)F)cc3)cccc2c1)c1ccccn1`: the growth in the assay on NCI-H23 lung is 70.7%; in the assay on NCI-H226 lung it was 28.3%; in the assay on NCI-H322M lung, 50.8%; in the assay with HOP-62 NSCLC, 77.3%; with NCI-H460 lung, 42.5%; in the assay with HOP-92 NSCLC it was 25.5%. The growth was 39.6% with A549/ATCC NSCLC; 44.3% in the assay on 786-0 renal; 61.6% in the assay on COLO 205 colon; 56.4% in the assay on DU-145 prostate; 20.6% in the assay on K-562 leukemia; 67% in the assay on MALME-3M melanoma. Also, the growth in the assay on MDA-MB-231 breast is 59.9%; in the assay with RXF 393 renal, 13%; with SF-268 CNS it was 58.9%; in the assay on SF-295 CNS it was 32.5%; with SF-539 CNS, 62.3%; with UACC-257 melanoma it was 64.3%. Moreover, in the assay with M14 melanoma, the growth is 40.7%.
Turning to `Nc1cc(-c2c[nH]c3ccc(Br)cc23)nc2cc(-c3c[nH]c4ccccc34)nn12`, the growth in the assay on NCI-H23 lung is -68.9% (active); in the assay with NCI-H226 lung it was 3.69% (active); in the assay with NCI-H322M lung, -18.8% (active); in the assay with HOP-62 NSCLC, -61.9% (active); with NCI-H460 lung, -53.1% (active); with HOP-92 NSCLC, -50.8% (active). Moreover, the growth in the assay with A549/ATCC NSCLC was -47.2% (active); in the assay on 786-0 renal, -68.2% (active); in the assay on COLO 205 colon, -87% (active); with DU-145 prostate, -47.5% (active); in the assay on K-562 leukemia, 6.16% (active); in the assay with MALME-3M melanoma, -88.1% (active). Moreover, the growth in the assay on MDA-MB-231 breast was -83.3% (active); in the assay on RXF 393 renal it was -76.7% (active); with SF-268 CNS, -44.5% (active); in the assay on SF-295 CNS, -87.6% (active); in the assay with SF-539 CNS it was -93.5% (active); with UACC-257 melanoma, -86.9% (active). Besides, in the assay on M14 melanoma, the growth was -69.4% (active).
Regarding `CC[C@]12C=CCN3CC[C@@]4(c5ccc(OC)cc5N(C)[C@H]4[C@@](O)(C(=O)OC)[C@@H]1OC(=O)CCCC[P+](c1ccc(F)cc1)(c1ccc(F)cc1)c1ccc(F)cc1)[C@@H]32`, the growth in the assay on NCI-H23 lung is 23.6%; in the assay on NCI-H226 lung, 38%; in the assay with NCI-H322M lung, 52.9%; in the assay on HOP-62 NSCLC, 50.9%; in the assay on NCI-H460 lung, 20.3%; in the assay with HOP-92 NSCLC it was -12.2% (active). The growth in the assay on A549/ATCC NSCLC is 37.5%; in the assay with 786-0 renal, 87.1%; in the assay on COLO 205 colon, -43.4% (active); in the assay on DU-145 prostate, 36.4%; with K-562 leukemia, 17.1%; with MALME-3M melanoma it was -55.9% (active). In addition, the growth is 2.85% (active) with MDA-MB-231 breast; -9.93% (active) in the assay on RXF 393 renal; 28.1% in the assay with SF-268 CNS; 78.5% with SF-295 CNS; 16% in the assay with SF-539 CNS; -50.7% (active) in the assay on UACC-257 melanoma. Moreover, in the assay on M14 melanoma, the growth was 19.7%.
